Experimental data taken from ChEMBL document CHEMBL1157539, “Thousands of chemical starting points for antimalarial lead identification” (Nature, 2010).

What follows are compounds tested on Plasmodium falciparum (assay: GSK_TCMDC: Inhibition of Plasmodium falciparum Dd2 in whole red blood cells, using parasite LDH activity as an index of growth. Test compounds present at 2uM).
Type: functional

Row | Compound | Inhibition
1 | CN1CCCN(Cc2ccc(-c3cccc(NC(=O)c4ccc(C#N)cc4)c3)cc2)CC1.O=C(O)C(F)(F)F | 26%
2 | CC(C)Cc1cnc2nc(N)nc(N)c2c1.Cl | 0%
3 | NC(=O)c1cnc2cc(-c3ccncc3)cc(Nc3ccc(NC(=O)C4CCCCC4)cc3)c2c1 | 99%
4 | Cc1sc(N2CCCCC2)nc1C(=O)Nc1ccc(F)cc1C(F)(F)F.O=C(O)C(F)(F)F | 35%
5 | Cc1ccccc1C1CCN(C2CCC(NC(=O)/C=C/c3c[nH]c4ccccc34)CC2)CC1 (centres undefined) | 51%
6 | O=C(O)C(F)(F)F.c1cc(CNCCN2CCNCC2)cc(-c2ccc(-c3nc4ccccc4[nH]3)cc2)c1 | 11%
7 | Br.CC(C)(C)c1ccc(OCCCON2C(N)=NC(N)=NC2(C)C)cc1 | 76%
8 | CCN(CCCN1CCCCC1)c1cc(C)nc(Nc2ccc(C)c(F)c2)n1.O=C(O)C(F)(F)F | 92%
9 | Cc1cccc2nc(-c3cccc(-c4ccc(NC(=O)NCc5cccc(F)c5)cc4)c3)[nH]c12 | 83%
10 | CC(C)Cn1c(Sc2ccc(C#N)c([N+](=O)[O-])c2)nnc1-c1ccc(N(C)C)cc1 | 98%
11 | CC(C)N1CCN(C(CN2CCN(CCCOc3ccc(-c4ccccc4)cc3)CC2)c2ccc(F)cc2)CC1.Cl (centres undefined) | 100%
12 | N#Cc1ccc(-c2ccc(C(=O)NCCCCN3CCC(c4ccc5c(c4OCc4ccncc4)CCCC5)CC3)cc2)cc1 | 57%
13 | CN1CCN(CCCNCc2ccc(Nc3nccc(Nc4ccc(Oc5ccccc5)cc4)n3)cc2)CC1 | 9%
14 | c1ccc(Oc2ccc(Nc3ccnc4ccc(-c5ccccn5)cc34)cc2)cc1 | 10%
